Test results from PubChem BioAssay AID1030 (National Center for Advancing Translational Sciences (NCATS), 2008).
In all, about 220,000 compounds went through this assay and about 16,000 (7.3%) were called active. A call without a number means that no potency is given here. About 25% were inconclusive and are not listed. The sample holds actives, similar compounds and a random draw of the others, so the mix is not that of the screen. Calls come from the whole dose curve; as a rule, active = well fitted inhibition curve with a large enough effect (not every such curve was filed as active); inconclusive = small, poorly fitted or top-dose-only effect, or another doubt; inactive = no such curve, though single readings can be large or run the other way.

molecular target: Aldehyde dehydrogenase 1A1 (Homo sapiens) (UniProt P00352); assay: qHTS Assay for Inhibitors of Aldehyde Dehydrogenase 1 (ALDH1A1); conditions: Purified ALDH1A1, NADH fluorescence, propionaldehyde substrate; series mostly up to 75.3 µM
Sequence (P00352 whole entry, looked up): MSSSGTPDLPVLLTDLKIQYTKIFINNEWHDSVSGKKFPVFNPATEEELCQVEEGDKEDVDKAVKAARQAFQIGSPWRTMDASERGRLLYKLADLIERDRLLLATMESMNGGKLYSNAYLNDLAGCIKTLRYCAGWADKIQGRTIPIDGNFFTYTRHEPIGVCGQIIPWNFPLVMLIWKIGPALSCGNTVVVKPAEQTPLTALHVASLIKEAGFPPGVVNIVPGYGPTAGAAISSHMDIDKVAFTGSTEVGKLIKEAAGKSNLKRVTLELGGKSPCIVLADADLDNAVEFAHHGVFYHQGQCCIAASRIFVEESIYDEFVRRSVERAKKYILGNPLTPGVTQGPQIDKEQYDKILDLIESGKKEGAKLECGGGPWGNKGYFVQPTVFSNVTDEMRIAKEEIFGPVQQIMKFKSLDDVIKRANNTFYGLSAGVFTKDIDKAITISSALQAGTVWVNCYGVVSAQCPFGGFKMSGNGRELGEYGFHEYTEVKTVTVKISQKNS
Potency is the fitted concentration of half-maximal effect.

Row | Compound | Potency
1 | O=C1N/C(=C/c2cccn2-c2ccccc2)C(=O)N1c1cccc(Cl)c1 | inactive
2 | COc1cccc(-n2c(SCC(=O)NC3CCCCC3)nc3n[nH]c(C)c3c2=N)c1 | 20 µM (active)
3 | Cn1c(=O)c2c(nc(N3CCCCCC3)n2CC(O)COc2ccc(Cl)cc2)n(C)c1=O (stereo not drawn) | 11.2 µM (active)
4 | O=C(CN1CCN(Cc2ccc(F)cc2Cl)C1=O)NCc1cccs1 | inactive
5 | Cc1nc2ccc(C(=O)N3CCN(c4ccccc4)CC3)cc2s1 | inactive
6 | O=C(CSc1nc2c(cnn2-c2ccc(F)cc2)c(=O)[nH]1)N1CCCCCC1 | 0.126 µM (active)
7 | COc1ccc(Cl)cc1C(=O)NNC(=S)NC1CCCC1 | inactive
8 | CCOC(=O)C1=C(C)Nc2nc3ccccc3n2C1c1cccs1 (stereo not drawn) | inactive
9 | CCOC(=O)C1(Cc2cccc(OC)c2)CCN(C(C)COC)CC1 (stereo not drawn) | inactive
10 | Brc1ccc2ncnc(NCc3cccnc3)c2c1 | inactive
11 | Cc1ccccc1-n1cc(CNC(=O)CC2C(=O)NCCN2C/C=C/c2ccccc2)cn1 (stereo not drawn) | inactive
12 | C/C=C(/C)C(=O)OC1Cc2c(ccc3ccc(=O)oc23)OC1(C)C (stereo not drawn) | inactive
13 | N#Cc1ccc(-c2nc3cc(C#N)c(C#N)cc3nc2-c2ccccc2)cc1C#N | inactive
14 | O=C(CSc1ncn[nH]1)Nc1nc(-c2cccc([N+](=O)[O-])c2)cs1 | 17.8 µM (active)
15 | Cc1ccc(S(=O)(=O)N(C)C)cc1NC(=O)c1ccccc1Br | inactive
16 | COC(=O)c1ccc(NC(=O)C(C)N2C(=O)c3ccccc3C2=O)cc1 (stereo not drawn) | inactive
17 | Fc1cc(F)c2nc(N3CCOCC3)sc2c1 | inactive
18 | COc1ccc2nc(Nc3nc(-c4ccncc4)cs3)sc2c1 | inactive
19 | Cc1cc(CNC(=O)c2cccc([N+](=O)[O-])c2)c2ccccc2n1 | inactive
20 | COc1cc(SC)ccc1C(=O)Nc1cc(C)ccn1 | 22.4 µM (active)
21 | COc1cccc(Cn2c(=O)cnc3cncnc32)c1 | 2.51 µM (active)
22 | COC(=O)c1ccccc1SC1CC(=O)N(c2cccc(C)c2)C1=O (stereo not drawn) | 17.8 µM (active)
23 | CN(Cc1ccccc1)C(=O)CCc1ccccc1 | inactive

Row | Compound | Potency
24 | COc1ccc(CN2CCN(Cc3cn(C)nc3-c3ccccc3)CC2CCO)c(C)c1C (stereo not drawn) | inactive
25 | Cc1nnc(SCC2=C(C(=O)O)N3C(=O)C(NC(=O)Cn4nc(C)c(Cl)c4C)C3SC2)s1 (stereo not drawn) | inactive
26 | Cc1cc(O)ccc1-c1cnc2ccccc2n1 | 28.2 µM (active)
27 | COc1ccc(-c2ccc(CNCCCN3CCOCC3)o2)cc1Cl | inactive
28 | O=C(CSc1nnc(-c2ccco2)n1-c1ccccc1)NCCc1ccccc1 | inactive
29 | CC1CCC(N2CC(=O)N(Cc3ccc4c(c3)OCO4)C(c3ccc(F)cc3)C2=O)CC1 (stereo not drawn) | inactive
30 | CSc1nc(-c2ccco2)nn1C(=O)CCc1ccccc1 | inactive
31 | CN1C=CC=C/C1=C1\SC(=S)N(Cc2ccccc2)C1=O | 12.6 µM (active)
32 | O=C(O)CC1S/C(=N\N=C/c2ccccc2O)N(c2ccc(O)cc2)C1=O (stereo not drawn) | inactive
33 | COc1cccc(CNC(=O)CCC2CCCN(Cc3ccc(OC(F)F)cc3)C2)c1 (stereo not drawn) | inactive
34 | CCN(CC)CC1(O)CCN(C(=O)c2ccc(Cl)c(Cl)c2)CC1 | inactive
35 | CCc1ccc2c(c1)C(c1ccc([N+](=O)[O-])cc1)=NNC(c1ccccc1)=N2 | inactive
36 | CCN(CCCNC(=O)CSc1cc(=O)n(C)c2cc(Cl)ccc12)Cc1ccccc1 | inactive
37 | COC(=O)c1cc2n(n1)CCCNC2=O | inactive
38 | CCOC(=O)C1(Cc2ccc(Cl)cc2)CCN(C(=O)C2=NNC(=O)CC2)CC1 | inactive
39 | CSc1c(SCc2ccccc2)cnn(Cc2ccccc2)c1=O | 11.2 µM (active)
40 | CCOc1ccc2nc(/N=C/c3nc(-c4ccccc4)oc3O)sc2c1 | inactive
41 | CCOC(=O)CNc1nc(Cl)nc(Nc2ccccc2)n1 | inactive
42 | COc1cccc(-n2c(SCC(=O)c3c[nH]c4ccccc34)nc3ccccc3c2=O)c1 | inactive
43 | COc1cc(C2/C(=C(\O)c3ccc4c(c3)CC(C)O4)C(=O)C(=O)N2Cc2ccco2)ccc1O (stereo not drawn) | inactive
44 | Cc1ccccc1CSCC(=O)NC(=O)NC(C)(C)C | inactive
45 | S=c1ccc2ccccc2[nH]1 | 25.1 µM (active)
46 | CN1CCCN(C(=O)C2CCCCC2)CC1 | inactive

Row | Compound | Potency
47 | COc1ccc(/C(O)=C2/C(=O)C(=O)N(CC3CCCO3)C2c2ccc(OC)c(OC)c2)cc1 (stereo not drawn) | inactive
48 | COc1ccc(N2CCN(C(=O)CCSCc3ccccc3F)CC2)cc1 | inactive
49 | C/C(=N\Nc1nc(Nc2ccccc2)nc(N2CCOCC2)n1)c1cccs1 | inactive
50 | NC(=O)c1ccc(N2CCOCC2)nc1 | inactive
51 | COc1ccc(CN2CCC(c3nc4ccc(Cl)cc4[nH]3)CC2)cc1 | inactive
52 | CN1CCN(CCCCOc2ccccc2-c2ccccc2)CC1 | 10 µM (active)
53 | CCOC(=O)CSc1nnc(-c2ccc([N+](=O)[O-])cc2)o1 | inactive
54 | COCCOC(=O)C1=C(C)Nc2nc(C)nn2C1c1ccccc1 (stereo not drawn) | inactive
55 | COCCCNCC(=O)Nc1sc(C)c(C)c1C(=O)OC | 11.2 µM (active)
56 | OC1CSc2nc3ccccc3n2C1 (stereo not drawn) | inactive
57 | COc1cc(OC)cc(C(=O)OCC(=O)Nc2ccc(F)cc2F)c1 | inactive
58 | COc1cccc(NC(=S)N(CCc2c(C)[nH]c3ccccc23)Cc2ccco2)c1 | inactive
59 | Cc1ccc(NC(=O)N2CCSc3ccccc32)cc1 | inactive
60 | Cc1cc(C)cc(NC(=S)NCCCN2CCOCC2)c1 | inactive
61 | CCOC(=O)N/N=C/c1cccnc1 | inactive
62 | O=C(CCN1C(=O)c2ccccc2C1=O)Nc1cccc(F)c1 | inactive
63 | COc1cc(/C=N/Nc2ccc(C)cc2)cc(Br)c1O | 25.1 µM (active)
64 | CCOC(=O)c1c(NC(=O)C2CC=CCC2C(=O)O)sc(C)c1CC (stereo not drawn) | inactive
65 | CCN(CC)C(=O)CSc1nnc(-c2cnccn2)n1-c1ccc(C)cc1 | inactive
66 | CC1=NNC(=O)C1CCC(=O)N/N=C\c1cccc(Cl)c1 (stereo not drawn) | inactive
67 | Nc1ccc(S(=O)(=O)Nc2nccc(/C=C/c3ccc(Br)s3)n2)cc1 | inactive
68 | O=C(COC(=O)c1ccccc1F)Nc1cc(S(=O)(=O)N2CCOCC2)ccc1N1CCCC1 | inactive
